Where “and” joins values, the source holds several entries; their conditions need not be identical. Identical values can stand only once. Hit rate of the full screen: of about 5,500 compounds, about 2,000 (36%) were called active. Not shown: some 18% with an inconclusive outcome. Rule as the data show it: active = normalized growth mostly below about 0.91 (no sharp cut-off); inconclusive = no clear call, values can overlap the other calls; inactive = mostly above about 0.92. Some of the results follow.
Assay: chemical genetic growth profiling, strain panel (AID 1159580);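 also: tested at 20 µM; growth read once vehicle control cultures reached saturation at 30 °C; 1 = growth at the plate median or of vehicle wells; lower values mean less growth of the strain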
Settings: S. cerevisiae deletion strains, growth OD

Measured: normalized growth

Cc1cccc(N(C)C(=S)Oc2ccc3ccccc3c2)c1
active: locus YDR137W, strain rgp1, hits give low values 1.33 [resistant]
inactive: locus YAL013W, strain DEP1, hits give low values 0.968 | locus YAL021C, strain ccr4, hits give low values 0.952 | locus YAL026C, strain drs2, hits give low values 0.995 | locus YAL030W, strain snc1, hits give low values 0.996 | locus YBL061C, strain skt5, hits give low values 0.994 | locus YBR009C, strain hhf1, hits give low values 1.02 | locus YBR021W, strain FUR4, hits give low values 0.964 | locus YBR023C, strain chs3, hits give low values 0.981 | locus YBR171W, strain sec66, hits give low values 0.985 | locus YBR229C, strain ROT2, hits give low values 0.943 | locus YBR231C, strain swc5, hits give low values 0.973 | locus YBR279W, strain paf1, hits give low values 1.01 | locus YCL011C, strain gbp2, hits give low values 1 | locus YCL016C, strain dcc1, hits give low values 0.986 | locus YCL029C, strain bik1, hits give low values 0.967 | locus YCL069W, strain vba3, hits give low values 0.989 | locus YCR088W, strain abp1, hits give low values 0.995 | locus YDL005C, strain med2, hits give low values 0.998 | locus YDL035C, strain GPR1, hits give low values 0.979 | locus YDL040C, strain nat1, hits give low values 1.01 | locus YDL074C, strain BRE1, hits give low values 0.948 | locus YDL101C, strain DUN1, hits give low values 0.979 | locus YDL134C, strain PPH21, hits give low values 0.992 | locus YDL185W, strain tfp1, hits give low values 0.915 | locus YDL192W, strain arf1, hits give low values 0.976 | locus YDR001C, strain nth1, hits give low values 0.99 | locus YDR069C, strain doa4, hits give low values 0.985 | locus YDR101C, strain arx1, hits give low values 0.978 | locus YDR150W, strain NUM1, hits give low values 0.971 | locus YDR159W, strain sac3, hits give low values 0.935 | locus YDR162C, strain NBP2, hits give low values 1.01 | locus YDR195W, strain ref2 0.967 | locus YDR297W, strain sur2, hits give low values 0.984 | locus YDR318W, strain mcm21, hits give low values 0.982 | locus YDR334W, strain swr1, hits give low values 1.04 | locus YDR335W, strain msn5, hits give low values 1.01 | locus YDR388W, hits give low values 0.99 | locus YDR392W, strain spt3, hits give low values 0.894 | locus YDR502C, strain sam2, hits give low values 0.983 | locus YEL003W, strain gim4, hits give low values 1 | locus YEL037C, strain rad23, hits give low values 0.99 | locus YEL061C, strain CIN8 (second series), hits give low values 0.989 | locus YEL061C, strain CIN8, hits give low values 0.987 | locus YER015W, strain faa2, hits give low values 0.991 | locus YER016W, strain bim1, hits give low values 0.993 | locus YER110C, hits give low values 0.983 | locus YER111C, strain swi4, hits give low values 1.01 | locus YER155C, strain BEM2 (second series), hits give low values 1.02 | locus YER155C, strain BEM2, hits give low values 0.979 | locus YER167W, strain BCK2, hits give low values 0.976 | locus YFR010W, strain ubp6, hits give low values 1.01 | locus YGL078C, strain dbp3, hits give low values 0.98 | locus YGL086W, strain mad1, hits give low values 0.962 | locus YGL167C, strain pmr1, hits give low values 0.984 | locus YGL173C, strain kem1, hits give low values 0.985 | locus YGL227W, strain vid30, hits give low values 1.02 | locus YGL240W, strain doc1, hits give low values 0.951 | locus YGL248W, strain PDE1, hits give low values 0.974 | locus YGL253W, strain hxk2, hits give low values 0.986 | locus YGR078C, strain PAC10, hits give low values 0.979 | locus YGR135W, strain pre9, hits give low values 0.997 | locus YGR252W, strain gcn5, hits give low values 1.02 | locus YHR013C, strain ard1, hits give low values 1 | locus YHR027C, strain rpn1, hits give low values 0.989 | locus YHR030C, strain SLT2, hits give low values 0.986 and 0.935 | locus YHR079C, strain IRE1 (second series), hits give low values 0.984 | locus YHR079C, strain IRE1, hits give low values 0.941 | locus YHR094C, strain hxt1, hits give low values 0.981 | locus YHR129C, strain ARP1, hits give low values 0.969 | locus YHR142W, strain chs7, hits give low values 1 | locus YHR200W, strain rpn10, hits give low values 0.961 | locus YIL066C, strain RNR3, hits give low values 0.958 | locus YIL073C, strain SPO22, hits give low values 0.964 | locus YIL125W, strain kgd1, hits give low values 0.981 | locus YIR030C, strain dcg1, hits give low values 0.966 | locus YJL092W, strain hpr5, hits give low values 0.99 | locus YJL095W, strain BCK1 (second series), hits give low values 0.993 | locus YJL095W, strain BCK1, hits give low values 0.993 and 0.928 | locus YJL115W, strain asf1, hits give low values 1 | locus YJL129C, strain trk1, hits give low values 0.922 | locus YJL134W, strain LCB3, hits give low values 0.989 | locus YJL154C, strain vps35, hits give low values 0.998 | locus YJL164C, strain tpk1, hits give low values 0.997 | locus YJL166W, strain qcr8, hits give low values 0.99 | locus YJL168C, strain set2, hits give low values 0.984 | locus YJL187C, strain SWE1 (second series), hits give low values 0.974 | locus YJR043C, strain POL32, hits give low values 0.997 | locus YJR066W, strain TOR1, hits give low values 0.878

From PubChem BioAssay AID1159580 (chemical genetic matrix, 2015)
